Measurements: paper PMC5540273 (PLoS ONE, 2017)

Columns and labels:
Settings in all cases: concentration: 1 μM, replicates: in singlicate; n = 1
MTOR = tested on: MTOR
MUSK = tested on: MUSK
MYLK2 = tested on: MYLK2
MYLK4 = tested on: MYLK4
MYLK = tested on: MYLK
MYO3A = tested on: MYO3A
MYO3B = tested on: MYO3B
NDR1 = tested on: T1, NDR1
T1 construct: gene STK38

NDR2 = tested on: NDR2
NEK10 = tested on: NEK10
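Note: KINOMEscan kinase panel screen.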

SMILES	%Inh (MTOR)	%Inh (MUSK)	%Inh (MYLK2)	%Inh (MYLK4)	%Inh (MYLK)	%Inh (MYO3A)	%Inh (MYO3B)	%Inh (NDR1)	%Inh (NDR2)	%Inh (NEK10)
COc1ccc(CNC(=O)NC2CCN(c3ccnc(Nc4ccc(F)cc4)n3)CC2)cc1 [GSK1379788]	18%	0%	0%	5%	5%	40%	0%	7%	16%	3%
Nc1n[nH]c2cnc(-c3ccccc3)cc12 [SB-642124]	14%	99.9%	6%	69%	3%	8%	0%	20%	0%	47%
COc1ccc(-c2coc3ccc(-c4nnc(SCc5ccc(OC)c(C(F)(F)F)c5)o4)cc23)cc1	0%	1%	0%	0%	15%	8%	36%	20%	0%	0%
C[C@@H](Oc1cc(-n2cnc3cc(-c4ccnc(NCCS(C)(=O)=O)c4)ccc32)sc1C(N)=O)c1ccccc1Cl [GSK907232]	2%	30%	53%	2%	10%	13%	0%	0%	0%	0%
Oc1cc(Nc2ccnc3cc(I)ccc23)ccc1F [GW552771]	11%	5%	0%	1%	17%	0%	0%	0%	0%	9%
O=C(Nc1cccc(-c2nn3ccccc3c2-c2ccnc(Nc3cccc(C(F)(F)F)c3)n2)c1)c1c(F)cccc1F [GSK292658]	0%	10%	0%	0%	0%	0%	0%	0%	0%	0%
O=C(Nc1ccccc1F)NC1CCN(c2ccnc(Nc3ccc(F)cc3)n2)CC1 [GSK1379800]	17%	3%	16%	10%	8%	37%	0%	7%	0%	5%
O=C(NC1CCN(c2ccnc(Nc3ccc(F)cc3)n2)C1)c1cc2ccccc2s1 (centres unmarked) [GSK1379716]	25%	21%	4%	5%	36%	36%	0%	8%	0%	19%
CC(C)(C)c1ccc2nccc(Nc3cccc(O)c3)c2c1 [GW856795]	0%	0%	0%	0%	20%	6%	5%	0%	0%	0%
CCn1c(-c2nonc2N)nc2c(C#CC(C)(C)O)nc(OC[C@H](N)c3ccccc3)cc21 [GSK943949]	20%	0%	0%	0%	12%	0%	0%	34%	2%	34%
O=C(Nc1cccc(Oc2ccc3nc(NC(=O)C4CC4)cn3n2)c1)c1ccccc1C(F)(F)F	15%	11%	0%	0%	10%	0%	0%	26%	0%	0%
O=C(O)C(F)(F)F.O=C(O)C(F)(F)F.O=c1[nH]ccc2nc(N[C@@H]3CCCNC3)nc(Nc3ccc(S(=O)(=O)N4CCOCC4)cc3)c12 [GSK2177277]	9%	98.2%	33%	91.3%	96.9%	52%	0%	97.4%	74%	93.6%
Cl.c1ccc(-c2ccc3c(Nc4ccc5[nH]ccc5c4)ccnc3c2)nc1 [GW440138]	4%	0%	0%	0%	13%	23%	0%	0%	27%	1%
CN(C)S(=O)(=O)c1cc(-c2ccc3nccc(-c4cccc(S(N)(=O)=O)c4)c3c2)cnc1N [GSK1669921]	100%	16%	0%	11%	35%	0%	1%	17%	0%	9%
COc1cc(Nc2nccc(-c3c(-c4cccc(NC(=O)c5c(F)cccc5F)c4)nn4ncccc34)n2)cc(OC)c1OC [GSK327238]	8%	25%	10%	7%	9%	38%	40%	20%	0%	15%
CN(C)Cc1ccc(-c2ccc3c(Nc4ccc(Oc5ccccn5)cc4)ccnc3c2)o1 [GW567148]	8%	0%	0%	0%	4%	0%	0%	6%	0%	13%

SMILES	%Inh (MTOR)	%Inh (MUSK)	%Inh (MYLK2)	%Inh (MYLK4)	%Inh (MYLK)	%Inh (MYO3A)	%Inh (MYO3B)	%Inh (NDR1)	%Inh (NDR2)	%Inh (NEK10)
CSc1cccc2c(-c3ccncn3)c(-c3ccc(F)cc3)nn12 [GW514786]	24%	7%	0%	0%	23%	13%	0%	13%	12%	2%
COc1cccc(C(=O)Nc2cccc(Oc3ccc4nc(NC(=O)C5CC5)cn4n3)c2)c1	0%	0%	0%	0%	33%	14%	0%	19%	10%	0%
Nc1ncc(-c2ccc3nccc(-c4ccncc4)c3c2)cc1S(=O)(=O)N1CCOCC1 [GSK1627798]	99.3%	0%	0%	0%	20%	0%	0%	6%	0%	16%
Cl.c1ccc(-c2ccc3c(Nc4ccc5[nH]ncc5c4)ccnc3c2)nc1 [GW440137]	7%	7%	5%	11%	26%	36%	0%	8%	10%	1%
Cc1ccc(S(=O)(=O)Nc2ccc(Nc3nccc(Nc4cccc5[nH]ncc45)n3)cc2)cc1 [GSK581271]	5%	12%	17%	50%	0%	9%	0%	0%	0%	3%
Cc1ccc(C(=O)Nc2ccc(Nc3ccnc4cc(-c5nccs5)ccc34)cc2O)cc1.Cl [GW494702]	6%	4%	11%	0%	0%	34%	6%	2%	9%	0%
Cc1ccc(C)c(NC(=O)NC2CCN(c3ccnc(Nc4ccc(F)cc4)n3)C2)c1 (centres unmarked) [GSK1379720]	15%	5%	0%	0%	2%	5%	0%	0%	0%	9%
COc1cccc(-c2ccc3c(NC(=O)C4CC4)n[nH]c3n2)c1 [SB-710903]	20%	0%	78%	6%	11%	45%	0%	10%	16%	20%
COC(=O)Nc1nc2cc(Oc3ccc(NC(=O)Nc4cc(C(F)(F)F)ccc4F)cn3)ccc2[nH]1.Cl.Cl [GW681170]	2%	99.4%	0%	0%	16%	21%	0%	20%	14%	7%
COc1cc(Nc2nccc(-c3c(-c4cccc(NC(=O)c5c(F)cccc5F)c4)nn4ccccc34)n2)cc(OC)c1OC [GSK323521]	33%	23%	91.6%	5%	8%	26%	100%	22%	0%	10%
c1ccc(-c2n[nH]cc2Nc2ccnc3ccccc23)nc1 [GW694077]	11%	7%	0%	99.9%	22%	25%	0%	0%	4%	95.7%
Cl.Cl.NCC(C(=O)Nc1cc(Br)c(-c2ccnc3[nH]ccc23)s1)c1ccccc1 (centres unmarked) [GSK1269851]	26%	1%	56%	99.8%	37%	0%	0%	70%	13%	12%
Nc1ncnc2c1nc(-c1ccccc1)n2-c1ccccc1 [SKF-97293]	8%	11%	0%	25%	32%	13%	38%	32%	14%	21%
CNC(=O)c1ccccc1Nc1nc(Nc2ccc(N3CCOCC3)cc2)ncc1Cl.Cl [GSK1576028]	8%	74%	74%	99.9%	94%	48%	0%	97.9%	91.3%	24%
Clc1ccc(-c2nn3ncccc3c2-c2ccnc(Nc3ccc4c(c3)OCCO4)n2)cc1 [GW829116]	0%	0%	0%	0%	0%	7%	1%	34%	8%	0%
Cc1ccc(C(=O)N2CC[C@@H](O)C2)cc1-n1c(C)cc(OCc2ccc(F)cc2F)c(Br)c1=O	45%	9%	0%	0%	0%	0%	0%	26%	0%	0%
